# Experimental data taken from PubChem BioAssay (EPA / NIEHS).
# Several values for one entry are separate records, joined by “and”; a condition that tells them apart may be missing. Equal values may be shown once. Inconclusive results are not listed. Activity calls are given as the source filed them. Rule for the calls: active = hit-call score of the fitted dose curve at least 0.9, where 1 is the maximum; inconclusive = response in the unintended direction; inactive = score below 0.9.
# Key:
# [1] = target: human Neurokinin, NK2 Receptor, TACR2 (gene 6865) (UniProt P21452); assay: NVS_GPCR_hNK2: NovaScreen (NVS) G Protein-Coupled Receptor Assay for human Neurokinin, NK2 Receptor (AID 2283278);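 note: actives reduce bound radioligand signal relative to DMSO baseline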
# Procedure, shortened: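 Radioligand binding on membranes from CHO cells expressing receptor, filter-based scintillation read 4 h after dosing. Initial duplicate screen at 25 uM, actives in concentration series; loss of signal versus DMSO.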
# [2] = target: human Neurotensin Receptor (NTS), NTSR1 (gene 4923) (UniProt P30989); assay: NVS_GPCR_hNTS: NovaScreen (NVS) G Protein-Coupled Receptor Assay for human Neurotensin Receptor (NTS) (AID 2283279)
# Procedure, shortened: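 Compounds competed with a radiolabelled ligand for binding to CHO-derived human neurotensin receptor; bound signal counted after filtration, 1 h. Screened first at a single concentration of 25 uM in duplicate, then concentration series to 50 uM maximum for actives.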
# [3] = target: mouse Cholecystokinin, CCK1 Receptor (CCKA), Cckar (gene 12425) (UniProt O08786); assay: NVS_GPCR_mCCKAPeripheral: NovaScreen (NVS) G Protein-Coupled Receptor Assay for mouse Cholecystokinin, CCK1 Receptor (CCKA) (AID 2283285)
# Procedure, shortened: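 Chemicals were first screened in duplicate at 25 uM, with those meeting threshold (e.g., 30% inhibition) retested in singleton concentration series to 50 uM maximum. Binding of radioligand to mouse pancreatic membranes was read after 2 h by filtration and scintillation counting.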
# [4] = target: human Orphanin, Opioid Related Nociceptin Receptor 1 (ORL1), OPRL1 (gene 4987) (UniProt P41146); assay: NVS_GPCR_hORL1: NovaScreen (NVS) G Protein-Coupled Receptor Assay for human Orphanin, Opioid Related Nociceptin Receptor 1 (ORL1) (AID 2283283)
# Procedure, shortened: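 Cell-free binding using HEK293-derived receptor protein: radioligand displacement measured by filter scintillation 1 hour after dosing. Primary testing at 25 uM in duplicate, followed by singleton concentration series up to 50 uM; DMSO served as negative control.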
# [5] = target: human Neuropeptide Receptor Y1 (NPY1), NPY1R (gene 4886) (UniProt P25929); assay: NVS_GPCR_hNPY1: NovaScreen (NVS) G Protein-Coupled Receptor Assay for human Neuropeptide Receptor Y1 (NPY1) (AID 2283276)
# Procedure, shortened: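 Displacement of specific radioligand from NPY1 receptor of SK-N-MC origin, read by filtration and scintillation after 1 h. Compounds first tested at 25 uM in duplicate, then actives in concentration series; signal loss relative to DMSO.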
# [6] = target: human Vasopressin 1A Receptor (V1A), AVPR1A (gene 552) (UniProt P37288); assay: NVS_GPCR_hV1A: NovaScreen (NVS) G Protein-Coupled Receptor Assay for human Vasopressin 1A Receptor (V1A) (AID 2283284)
# Procedure, shortened: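 Single-concentration duplicate screen at 25 uM, with concentration-response follow-up (top 50 uM) for actives. The assay measured displacement of a radioligand from human platelet-derived receptor after 1.5 h, detected by filtration and scintillation counting.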
# [7] = target: human Dopamine Receptor D2 (DRD2), DRD2 (gene 1813) (UniProt P14416); assay: NVS_GPCR_hDRD2s: NovaScreen (NVS) G Protein-Coupled Receptor Assay for human Dopamine Receptor D2 (DRD2) (AID 2283266)
# Procedure, shortened: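 Test compound (25 uM, duplicate in the primary screen; concentration series at follow-up) competed with radioligand for human DRD2 in CHO-derived membrane protein. Filter-based scintillation counting was done 1.5 hours after dosing, with loss of signal analysed against DMSO.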
# [8] = target: human Endothelin Receptor Type B (ETB), EDNRB (gene 1910) (UniProt P24530); assay: NVS_GPCR_hETB: NovaScreen (NVS) G Protein-Coupled Receptor Assay for human Endothelin Receptor Type B (ETB) (AID 2283267)
# Procedure, shortened: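 Filter-based scintillation readout of radioligand displacement, 4 h, using membranes from human astrocytoma cells. Actives from a 25 uM duplicate screen were retested in concentration-response (top 50 uM) relative to DMSO baseline.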
# [9] = target: D(1A) dopamine receptor (Homo sapiens) (UniProt P21728); assay: NVS_GPCR_hDRD1: NovaScreen (NVS) G Protein-Coupled Receptor Assay for human Dopamine Receptor D1 (DRD1) (AID 2283269)
# Procedure, shortened: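 Radioligand displacement binding on membranes/protein extracted from HEK293 expressing human D1, cell-free; read 1 h after dosing by filter-based scintillation counting. Primary screen in duplicate at 25 uM, actives followed up in concentration series; signal loss versus DMSO baseline.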
# [10] = target: human Muscarinic, M4 Receptor, CHRM4 (gene 1132) (UniProt P08173); assay: NVS_GPCR_hM4: NovaScreen (NVS) G Protein-Coupled Receptor Assay for human Muscarinic, M4 Receptor (AID 2283274)
# Procedure, shortened: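 Filter-based scintillation counting of radioligand bound to CHO-expressed human M4 preparations after 1 h; loss of signal fitted versus DMSO. Initial duplicate testing at 25 uM, concentration-response follow-up for actives.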
# [11] = target: Muscarinic acetylcholine receptor M5 (Homo sapiens) (UniProt P08912); assay: NVS_GPCR_hM5: NovaScreen (NVS) G Protein-Coupled Receptor Assay for human Muscarinic, M5 Receptor (AID 2283275)
# Procedure, shortened: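 Chemicals passing a primary duplicate screen at 25 uM were run as singleton concentration series, maximum 50 uM. Displacement of a specific radioligand from CHO-extracted receptor was read by filter scintillation after 1 h, relative to DMSO.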
# [12] = target: human Opioid Receptor Delta 1 (Opiate D1), OPRD1 (gene 4985) (UniProt P41143); assay: NVS_GPCR_hOpiate_D1: NovaScreen (NVS) G Protein-Coupled Receptor Assay for human Opioid Receptor Delta 1 (Opiate D1) (AID 2283280)
# Procedure, shortened: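 Membrane preparations from CHO cells bearing the human receptor were incubated 1 h with test chemical, and bound radioligand was counted after filtration. Actives from 25 uM duplicate screening were retested in concentration-response.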
# [13] = target: Muscarinic acetylcholine receptor M2 (Homo sapiens) (UniProt P08172); assay: NVS_GPCR_hM2: NovaScreen (NVS) G Protein-Coupled Receptor Assay for human Muscarinic, M2 Receptor (AID 2283273)
# Procedure, shortened: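 CHO-expressed human M2 receptor preparation, competitive displacement of a radioligand read by filter-based scintillation counting after 1 h. Single 25 uM duplicate screen, then concentration-response follow-up of actives; DMSO baseline.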
# [14] = target: human Leukotriene B4 Receptor 1 (LTB4-BLT1), LTB4R (gene 1241) (UniProt Q15722); assay: NVS_GPCR_hLTB4_BLT1: NovaScreen (NVS) G Protein-Coupled Receptor Assay for human Leukotriene B4 Receptor 1 (LTB4-BLT1) (AID 2283271)
# Procedure, shortened: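 Cell-free human neutrophil receptor preparation, 1 h exposure, radioligand binding read by filter scintillation counting. Single 25 uM duplicate screen, then concentration series topping at 50 uM; binding loss scored against DMSO baseline.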
# [15] = target: Neuropeptide Y receptor type 2 (Homo sapiens) (UniProt P49146); assay: NVS_GPCR_hNPY2: NovaScreen (NVS) G Protein-Coupled Receptor Assay for human Neuropeptide Receptor Y2 (NPY2) (AID 2283277)
# Procedure, shortened: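 Chemicals were first tested in duplicate at 25 uM, then actives in singleton concentration series to 50 uM. Tracer binding to SK-N-MC-derived protein measured cell-free after 1 h via filter scintillation; signal loss relative to DMSO.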
# [16] = target: human Histamine 1 Receptor (H1), HRH1 (gene 3269) (UniProt P35367); assay: NVS_GPCR_hH1: NovaScreen (NVS) G Protein-Coupled Receptor Assay for human Histamine 1 Receptor (H1) (AID 2283268)
# Procedure, shortened: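 Filter-based scintillation detection of radioligand binding to human H1, 1 h incubation; chemicals screened in duplicate at 25 uM, then concentration-response; signal loss relative to DMSO taken as activity.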
# [17] = target: human Thromboxane A2 Receptor (TXA2), TBXA2R (gene 6915) (UniProt P21731); assay: NVS_GPCR_hTXA2: NovaScreen (NVS) G Protein-Coupled Receptor Assay for human Thromboxane A2 Receptor (TXA2) (AID 2283282);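 note: actives reduce bound radioligand signal relative to DMSO baseline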
# Procedure, shortened: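 Cell-free radioligand binding on membrane protein from human platelets; radioligand displacement read by filter-based scintillation counting after 1 h. Primary screen in duplicate at 25 uM, actives then run in concentration series; loss of signal versus DMSO.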
# [18] = target: Muscarinic acetylcholine receptor M1 (Homo sapiens) (UniProt P11229); assay: NVS_GPCR_hM1: NovaScreen (NVS) G Protein-Coupled Receptor Assay for human Muscarinic, M1 Receptor (AID 2283270)
# Procedure, shortened: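 Actives from a duplicate 25 uM single-point screen were retested in concentration series. Binding measured as displacement of a radioligand from CHO-derived receptor preparation, 1 h incubation, filtration and scintillation counting, analysed as signal loss against DMSO.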
# [19] = target: Muscarinic acetylcholine receptor M3 (Homo sapiens) (UniProt P20309); assay: NVS_GPCR_hM3: NovaScreen (NVS) G Protein-Coupled Receptor Assay for human Muscarinic, M3 Receptor (AID 2283272)
# Procedure, shortened: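 Radioligand displacement binding on human M3 receptor in CHO-derived membranes, 1 h incubation, filter-based scintillation counting. Primary screen in duplicate at 25 uM; actives followed up in concentration series; loss of signal versus DMSO.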
# Chain of Muscarinic acetylcholine receptor M2 (Homo sapiens) (P08172 whole entry, looked up): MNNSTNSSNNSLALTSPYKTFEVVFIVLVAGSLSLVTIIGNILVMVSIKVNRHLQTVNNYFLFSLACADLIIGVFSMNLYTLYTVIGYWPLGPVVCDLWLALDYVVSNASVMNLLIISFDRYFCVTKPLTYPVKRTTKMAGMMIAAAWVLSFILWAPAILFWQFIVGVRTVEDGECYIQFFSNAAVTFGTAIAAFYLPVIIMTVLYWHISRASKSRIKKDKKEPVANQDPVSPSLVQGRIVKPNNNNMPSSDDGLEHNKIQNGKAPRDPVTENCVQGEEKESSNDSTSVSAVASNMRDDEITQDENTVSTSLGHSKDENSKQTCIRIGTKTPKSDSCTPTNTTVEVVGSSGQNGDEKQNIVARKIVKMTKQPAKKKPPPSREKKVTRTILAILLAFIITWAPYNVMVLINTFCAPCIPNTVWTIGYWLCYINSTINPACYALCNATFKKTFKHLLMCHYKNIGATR
# Chain of mouse Cholecystokinin, CCK1 Receptor (CCKA), Cckar (gene 12425) (O08786 whole entry, looked up): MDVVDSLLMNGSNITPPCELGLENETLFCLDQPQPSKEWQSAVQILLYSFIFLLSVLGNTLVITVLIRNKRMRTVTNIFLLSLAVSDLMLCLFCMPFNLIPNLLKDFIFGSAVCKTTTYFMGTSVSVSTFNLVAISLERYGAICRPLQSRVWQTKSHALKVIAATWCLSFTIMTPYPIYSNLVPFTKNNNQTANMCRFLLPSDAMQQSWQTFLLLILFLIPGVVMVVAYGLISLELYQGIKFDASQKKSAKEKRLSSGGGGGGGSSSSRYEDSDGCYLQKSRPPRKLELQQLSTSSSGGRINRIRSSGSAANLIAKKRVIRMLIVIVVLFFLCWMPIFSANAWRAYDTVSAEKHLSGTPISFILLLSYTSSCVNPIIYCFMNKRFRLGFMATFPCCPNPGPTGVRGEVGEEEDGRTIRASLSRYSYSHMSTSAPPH
# Chain of human Neurokinin, NK2 Receptor, TACR2 (gene 6865) (P21452 whole entry, looked up): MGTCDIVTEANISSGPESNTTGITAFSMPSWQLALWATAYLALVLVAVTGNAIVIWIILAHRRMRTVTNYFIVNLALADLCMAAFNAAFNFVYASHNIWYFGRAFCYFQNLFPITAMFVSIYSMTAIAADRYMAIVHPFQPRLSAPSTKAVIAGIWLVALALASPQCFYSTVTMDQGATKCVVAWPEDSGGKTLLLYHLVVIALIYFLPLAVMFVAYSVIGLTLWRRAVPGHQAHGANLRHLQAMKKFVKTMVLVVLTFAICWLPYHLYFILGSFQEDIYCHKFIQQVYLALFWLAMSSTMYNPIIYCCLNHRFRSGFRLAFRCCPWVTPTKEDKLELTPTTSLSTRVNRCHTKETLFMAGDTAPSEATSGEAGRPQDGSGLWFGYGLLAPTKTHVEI
# Chain of human Leukotriene B4 Receptor 1 (LTB4-BLT1), LTB4R (gene 1241) (Q15722 whole entry, looked up): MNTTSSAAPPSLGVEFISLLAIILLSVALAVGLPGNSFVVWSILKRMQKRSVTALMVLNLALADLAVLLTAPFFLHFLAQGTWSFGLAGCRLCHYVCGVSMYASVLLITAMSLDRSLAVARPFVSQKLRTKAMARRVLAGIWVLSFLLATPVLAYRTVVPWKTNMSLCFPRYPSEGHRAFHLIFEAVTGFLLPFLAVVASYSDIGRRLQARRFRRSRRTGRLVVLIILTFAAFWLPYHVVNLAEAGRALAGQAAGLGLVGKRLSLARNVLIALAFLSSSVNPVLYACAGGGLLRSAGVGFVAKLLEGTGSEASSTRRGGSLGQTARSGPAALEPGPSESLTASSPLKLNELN
# Chain of human Neurotensin Receptor (NTS), NTSR1 (gene 4923) (P30989 whole entry, looked up): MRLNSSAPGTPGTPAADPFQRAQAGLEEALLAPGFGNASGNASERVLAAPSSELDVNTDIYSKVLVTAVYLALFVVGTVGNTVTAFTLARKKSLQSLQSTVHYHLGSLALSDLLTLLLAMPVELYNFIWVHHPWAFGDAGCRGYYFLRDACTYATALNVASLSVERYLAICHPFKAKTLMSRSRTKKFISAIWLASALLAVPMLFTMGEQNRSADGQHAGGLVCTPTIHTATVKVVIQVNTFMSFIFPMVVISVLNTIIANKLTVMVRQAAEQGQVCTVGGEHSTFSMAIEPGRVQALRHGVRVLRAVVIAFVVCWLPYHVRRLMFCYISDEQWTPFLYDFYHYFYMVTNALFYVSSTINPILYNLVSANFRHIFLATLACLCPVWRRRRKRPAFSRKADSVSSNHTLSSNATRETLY
# Chain of human Endothelin Receptor Type B (ETB), EDNRB (gene 1910) (P24530 whole entry, looked up): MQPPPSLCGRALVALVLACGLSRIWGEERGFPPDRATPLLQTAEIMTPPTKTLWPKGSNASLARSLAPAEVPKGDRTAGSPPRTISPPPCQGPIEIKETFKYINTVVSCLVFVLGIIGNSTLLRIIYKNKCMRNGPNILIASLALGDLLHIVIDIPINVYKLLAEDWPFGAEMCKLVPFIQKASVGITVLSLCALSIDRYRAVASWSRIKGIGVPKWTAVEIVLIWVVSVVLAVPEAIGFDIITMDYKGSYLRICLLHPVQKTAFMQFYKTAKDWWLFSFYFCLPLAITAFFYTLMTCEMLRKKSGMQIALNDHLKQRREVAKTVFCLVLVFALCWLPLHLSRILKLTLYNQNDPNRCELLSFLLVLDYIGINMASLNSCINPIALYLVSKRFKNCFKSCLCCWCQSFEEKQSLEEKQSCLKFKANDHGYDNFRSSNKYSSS
# Chain of human Thromboxane A2 Receptor (TXA2), TBXA2R (gene 6915) (P21731 whole entry, looked up): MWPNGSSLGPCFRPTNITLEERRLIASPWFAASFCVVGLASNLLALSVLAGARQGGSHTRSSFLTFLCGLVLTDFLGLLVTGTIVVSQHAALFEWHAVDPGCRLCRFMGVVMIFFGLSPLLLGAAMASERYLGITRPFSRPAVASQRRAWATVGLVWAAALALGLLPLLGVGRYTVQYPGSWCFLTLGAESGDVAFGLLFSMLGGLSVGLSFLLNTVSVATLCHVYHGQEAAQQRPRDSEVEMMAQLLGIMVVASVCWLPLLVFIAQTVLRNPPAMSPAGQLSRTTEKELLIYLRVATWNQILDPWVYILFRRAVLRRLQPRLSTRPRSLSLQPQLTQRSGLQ
# Chain of D(1A) dopamine receptor (Homo sapiens) (P21728 whole entry, looked up): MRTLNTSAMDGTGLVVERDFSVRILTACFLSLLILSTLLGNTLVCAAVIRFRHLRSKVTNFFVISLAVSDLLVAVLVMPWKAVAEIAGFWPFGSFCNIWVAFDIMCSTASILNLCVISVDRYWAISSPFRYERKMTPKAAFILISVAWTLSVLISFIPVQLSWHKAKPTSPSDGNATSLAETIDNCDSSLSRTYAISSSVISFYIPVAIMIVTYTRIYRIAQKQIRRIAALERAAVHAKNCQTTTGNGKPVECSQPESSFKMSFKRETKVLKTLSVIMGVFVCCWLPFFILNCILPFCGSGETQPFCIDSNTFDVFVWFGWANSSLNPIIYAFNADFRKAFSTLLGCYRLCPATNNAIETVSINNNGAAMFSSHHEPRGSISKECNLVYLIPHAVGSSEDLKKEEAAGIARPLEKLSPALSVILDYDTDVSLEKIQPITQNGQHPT
# Chain of human Vasopressin 1A Receptor (V1A), AVPR1A (gene 552) (P37288 whole entry, looked up): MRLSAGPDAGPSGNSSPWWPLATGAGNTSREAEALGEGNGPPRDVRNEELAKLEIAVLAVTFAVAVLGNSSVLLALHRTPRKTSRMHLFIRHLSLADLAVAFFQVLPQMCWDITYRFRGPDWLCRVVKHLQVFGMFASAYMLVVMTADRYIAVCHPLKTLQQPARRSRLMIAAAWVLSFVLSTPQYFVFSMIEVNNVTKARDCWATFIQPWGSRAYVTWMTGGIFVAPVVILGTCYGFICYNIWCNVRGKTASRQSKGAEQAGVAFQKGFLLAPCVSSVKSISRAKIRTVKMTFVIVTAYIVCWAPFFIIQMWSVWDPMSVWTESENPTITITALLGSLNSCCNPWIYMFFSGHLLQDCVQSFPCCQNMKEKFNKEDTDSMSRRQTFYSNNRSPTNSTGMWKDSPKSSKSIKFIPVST
# Chain of human Opioid Receptor Delta 1 (Opiate D1), OPRD1 (gene 4985) (P41143 whole entry, looked up): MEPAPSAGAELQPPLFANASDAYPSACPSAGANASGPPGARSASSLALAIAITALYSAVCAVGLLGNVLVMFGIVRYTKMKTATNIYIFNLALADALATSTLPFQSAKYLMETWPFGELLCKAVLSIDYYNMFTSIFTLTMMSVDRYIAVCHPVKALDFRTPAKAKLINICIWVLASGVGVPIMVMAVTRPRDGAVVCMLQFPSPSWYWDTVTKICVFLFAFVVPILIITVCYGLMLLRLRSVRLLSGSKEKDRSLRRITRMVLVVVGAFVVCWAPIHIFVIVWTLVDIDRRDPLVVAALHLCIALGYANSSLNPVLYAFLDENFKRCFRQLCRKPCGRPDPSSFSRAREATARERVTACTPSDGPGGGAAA
# Chain of human Muscarinic, M4 Receptor, CHRM4 (gene 1132) (P08173 whole entry, looked up): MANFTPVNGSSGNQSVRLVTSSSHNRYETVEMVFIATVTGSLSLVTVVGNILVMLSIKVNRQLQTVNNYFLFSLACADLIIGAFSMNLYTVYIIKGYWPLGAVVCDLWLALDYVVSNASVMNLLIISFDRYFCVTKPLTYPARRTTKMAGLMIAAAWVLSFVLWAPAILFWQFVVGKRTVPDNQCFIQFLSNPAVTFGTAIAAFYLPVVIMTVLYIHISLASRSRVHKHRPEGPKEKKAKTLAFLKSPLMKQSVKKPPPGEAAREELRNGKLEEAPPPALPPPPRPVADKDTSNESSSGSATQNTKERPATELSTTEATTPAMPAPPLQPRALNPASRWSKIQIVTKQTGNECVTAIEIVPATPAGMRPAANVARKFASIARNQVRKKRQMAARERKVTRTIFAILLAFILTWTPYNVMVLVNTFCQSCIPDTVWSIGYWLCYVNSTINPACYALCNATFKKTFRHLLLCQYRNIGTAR
# Chain of human Orphanin, Opioid Related Nociceptin Receptor 1 (ORL1), OPRL1 (gene 4987) (P41146 whole entry, looked up): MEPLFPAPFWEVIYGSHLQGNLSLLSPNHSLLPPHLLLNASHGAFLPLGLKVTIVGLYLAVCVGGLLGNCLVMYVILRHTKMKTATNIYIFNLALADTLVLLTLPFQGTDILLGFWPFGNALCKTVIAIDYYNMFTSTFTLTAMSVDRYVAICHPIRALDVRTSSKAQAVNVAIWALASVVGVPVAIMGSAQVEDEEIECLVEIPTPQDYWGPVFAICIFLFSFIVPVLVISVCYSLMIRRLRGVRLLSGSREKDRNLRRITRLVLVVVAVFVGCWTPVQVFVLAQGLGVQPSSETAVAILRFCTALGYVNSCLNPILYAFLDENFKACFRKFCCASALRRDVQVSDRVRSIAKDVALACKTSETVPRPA
structure (smiles),measurement,setting,value
CN(C)CCCN1c2ccccc2Sc2ccc(Cl)cc21,AC50,[1],25 µM (active)
same,AC50,[2],14.5 µM (active)
same,AC50,[3],21.8 µM (active)
C#CC(O)C(CC)CCCC (centres undefined),outcome,[4],inactive
Oc1ccc(O)cc1,AC50,[5],10.8 µM (active)
same,outcome,[1],inactive
same,outcome,[6],inactive
Nc1nc(=S)c2[nH]cnc2[nH]1,AC50,[1],44.4 µM (active)
CCN(CC)CCOc1ccc(C(=C(Cl)c2ccccc2)c2ccccc2)cc1,AC50,[7],1.79 µM (active)
same,AC50,[8],32.3 µM (active)
same,AC50,[9],2.28 µM (active)
same,AC50,[10],4.2 µM (active)
same,AC50,[11],2.53 µM (active)
same,AC50,[5],31.8 µM (active)
same,AC50,[1],9.71 µM (active)
same,outcome,[2],inactive
same,AC50,[12],9.7 µM (active)
same,AC50,[4],28.9 µM (active) and 7.41 µM (active) and 31.3 µM (active)
same,AC50,[3],21.4 µM (active)
CO[C@@H]1COCC[C@@H]1N[C@@H]1CC[C@@](C(=O)N2CCc3ncc(C(F)(F)F)cc3C2)(C(C)C)C1,AC50,[13],12.3 µM (active)
same,AC50,[10],25 µM (active)
same,outcome,[6],inactive
CCCCC(CC)CO (centres undefined),outcome,[14],inactive
Cn1cnc2c1c(=O)[nH]c(=O)n2C,outcome,[9],inactive
same,outcome,[10],inactive
same,outcome,[12],inactive
OCC(O)CO,outcome,[12],inactive
CC(=O)[C@@]1(O)CC[C@H]2[C@@H]3CCC4=CC(=O)CC[C@]4(C)[C@H]3CC[C@@]21C,AC50,[13],0.617 µM (active)
O=C1CCCCC1,outcome,[15],inactive
CCC(C)N(C)C(=O)c1cc2ccccc2c(-c2ccccc2Cl)n1 (centres undefined),AC50,[16],15.9 µM (active)
same,AC50,[1],15.9 µM (active)
same,AC50,[17],1 µM (active)
same,outcome,[6],inactive
same,AC50,[3],10.8 µM (active)
CC(N)=O,outcome,[8],inactive
CC(=O)OCC(COC(C)=O)OC(C)=O,AC50,[14],40.5 µM (active)
CCCCCCC(CCCCCCCCCCC(=O)OCC(COC(C)=O)OC(C)=O)OC(C)=O (centres undefined),AC50,[17],4.54 µM (active)
C/C=C/C=C/C(=O)O,outcome,[2],inactive
NC(=Nc1ccccc1)Nc1ccccc1,AC50,[13],19.8 µM (active)
same,AC50,[10],14.9 µM (active)
Cc1cc(SC2=C(O)C[C@@](CCc3ccc(N)cc3)(C(C)C)OC2=O)c(C(C)(C)C)cc1CO,outcome,[7],inactive
same,outcome,[16],inactive
same,outcome,[9],inactive
same,outcome,[18],inactive
same,outcome,[10],inactive
same,outcome,[11],inactive
same,AC50,[17],0.881 µM (active)
same,outcome,[3],inactive
O=C(NS(=O)(=O)/C=C/c1cccs1)c1ccc(F)cc1Br,outcome,[8],inactive
same,AC50,[3],22.6 µM (active)
CCc1cc(C2=C(C(=O)O)N(c3ccccc3C(F)(F)F)S(=O)(=O)c3ccccc32)cc2c1OCO2,AC50,[8],0.442 µM (active)
same,AC50,[14],17.1 µM (active)
same,AC50,[1],25 µM (active)
same,AC50,[17],3.08 µM (active)
same,AC50,[3],16.6 µM (active)
CCc1nc(N)nc(N)c1-c1ccc(Cl)cc1,AC50,[9],4.73 µM (active)
same,outcome,[19],inactive
same,AC50,[13],13.9 µM (active)
same,outcome,[10],inactive
